Screening results from PubChem BioAssay.
TRHR agonist = agonists of human TRH receptor; TRHR cells, calcium flux fluo-8, FDSS agonist mode; hit rate 0.18% among 360,000; AID 493084; P34981; activation, % at 2 µM
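Read-out: compound-evoked intracellular calcium rise in TRHR cells, fluo-8 dye, kinetic FDSS fluorescence at 1 s/cycle following a 10-cycle baseline. Cells cultured overnight before dye loading (30 min–1.5 h, RT).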
D1 antagonist = human D1 dopamine receptor antagonism. P21728. HEK293 TREx D1 cells, calcium flux, dopamine EC80; active compounds read low. activity change, negative = inhibition, % at 10 µM. hit rate 3.2% among 360,000; in the data active = activity change below about -30%
Target sequence (P21728 whole entry, looked up): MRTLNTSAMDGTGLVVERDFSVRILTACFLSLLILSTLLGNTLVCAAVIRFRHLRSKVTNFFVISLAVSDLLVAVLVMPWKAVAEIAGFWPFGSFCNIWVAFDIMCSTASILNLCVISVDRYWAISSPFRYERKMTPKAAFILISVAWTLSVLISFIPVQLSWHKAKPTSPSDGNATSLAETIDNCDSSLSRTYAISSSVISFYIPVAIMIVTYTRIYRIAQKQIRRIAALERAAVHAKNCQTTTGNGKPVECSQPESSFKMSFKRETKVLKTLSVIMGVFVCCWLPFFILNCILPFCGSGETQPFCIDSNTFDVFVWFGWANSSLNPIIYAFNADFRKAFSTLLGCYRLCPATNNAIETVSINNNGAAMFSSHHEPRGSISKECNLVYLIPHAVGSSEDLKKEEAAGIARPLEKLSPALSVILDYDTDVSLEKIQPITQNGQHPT
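Tetracycline-induced HEK293 Trex D1 cells, force-coupled to calcium, dye-loaded; compounds added and read 180 s, then EC80 dopamine added and calcium flux tracked kinetically another 180 s.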
D1 agonist = activates the human D1 dopamine receptor; P21728; HEK293 T-REx D1 cells, calcium flux, agonist mode; activation, % at 2 µM; hit rate 1% among 360,000
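Inducible HEK293 T-REx D1 cells, force-coupled to calcium signalling, were plated at 4000 cells/well with tetracycline and held overnight at 30 C. After no-wash calcium dye loading, compound-evoked calcium rise over 180 s flagged agonists.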
D1 potentiator = enhances dopamine response at the human D1 receptor. HEK293 TREx D1 cells, calcium flux, dopamine EC20 potentiation. hit rate 0.036% among 360,000. potentiation, % at 10 µM; in the data active = potentiation above about 30%
TRHR PAM = TRH receptor (human) allosteric enhancement. hit rate 0.66% among 360,000. P34981. TRHR cells, fluo-8 calcium fluorescence, EC20 TRH enhancement. enhancement, % at 2 µM; in the data active = enhancement above about 30%
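TRHR-expressing cells loaded with fluo-8 calcium dye were read kinetically (ex 480/em 530) during compound addition, then stimulated with an EC20 of TRH (10 nM final). Enhancement of the Gq-mediated intracellular calcium response was scored.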
Numbers stand for hits. A selection: hits, their analogues and other compounds. The true share with any hit is near 4.6%. Rule as the data show it, unless noted: active = activation above about 30%; inactive = the rest.

COc1ccc(N=C2NC(=O)S/C2=C\c2ccc(N(C)C)cc2)cc1 was read as TRHR agonist inactive, D1 antagonist inactive, D1 agonist 67.4, D1 potentiator inactive and TRHR PAM inactive.
For COc1ccc(/C=C(/C(=O)c2ccc(Cl)cc2Cl)n2cncn2)cc1 the results were TRHR agonist inactive, D1 antagonist inactive, D1 agonist inactive, D1 potentiator inactive and TRHR PAM inactive.
For O=C(CSc1ccc2ccccc2c1)Nc1ccncc1 the results were TRHR agonist inactive, D1 agonist inactive, D1 potentiator inactive and TRHR PAM inactive.
`O=C1CC(c2ccsc2)c2ccc3ccccc3c2N1` (configuration not stated) gave TRHR agonist inactive, D1 antagonist inactive, D1 agonist inactive, D1 potentiator inactive and TRHR PAM 36.7.
`CCOC(=O)c1c(S(=O)(=O)N2CCCC(C(=O)Nc3cc(C)ccn3)C2)c(C)n(C)c1C` (configuration not stated) gave TRHR agonist inactive, D1 antagonist -33.3, D1 agonist inactive, D1 potentiator inactive and TRHR PAM inactive.
For O=C(COC(=O)c1cc[n+]([O-])cc1)Nc1ccc(SC(F)F)cc1 the results were TRHR agonist inactive, D1 antagonist -33.8, D1 agonist inactive, D1 potentiator inactive and TRHR PAM inactive.
Screening COC(=O)Cn1nc(-c2ccc(C)cc2)c2ccccc2c1=O returned TRHR agonist inactive, D1 antagonist -75, D1 agonist inactive, D1 potentiator inactive and TRHR PAM inactive.
For COC(=O)Cc1ccc(NC(=S)N2CCN(C)CC2)cc1 the results were TRHR agonist inactive, D1 antagonist inactive, D1 agonist inactive, D1 potentiator inactive and TRHR PAM inactive.
O=C(Nc1ccc(C(=O)c2ccccc2)cc1)c1ccccc1 was read as TRHR agonist inactive, D1 antagonist inactive, D1 agonist inactive, D1 potentiator inactive and TRHR PAM inactive.
`COc1ccc(S(=O)(=O)NC(N)=NCCc2ccccc2OC)cc1` gave TRHR agonist inactive, D1 antagonist -52.6, D1 agonist inactive, D1 potentiator inactive and TRHR PAM inactive.
O=C(CNS(=O)(=O)c1ccccc1)NCC(=O)OCc1ccc(Br)cc1 was read as TRHR agonist inactive, D1 antagonist inactive, D1 agonist inactive, D1 potentiator inactive and TRHR PAM inactive.
Screening Nc1ccc(-c2cc(-c3ccc(N)cc3)nc(-c3ccccc3)n2)cc1 returned TRHR agonist inactive, D1 antagonist inactive, D1 agonist inactive, D1 potentiator inactive and TRHR PAM inactive.
Screening Cc1ccc(Cc2cnc(NC(=O)c3ccc4c(c3)CC(c3ccccc3)OC4=O)s2)cc1 (configuration not stated) returned TRHR agonist inactive, D1 antagonist -31, D1 agonist inactive, D1 potentiator inactive and TRHR PAM inactive.
Cc1ccc(-c2c(C)n3c4c(=O)n(C)c(=O)n(C)c4nc3n2CCCO)cc1 was read as TRHR agonist inactive, D1 antagonist inactive, D1 agonist inactive, D1 potentiator inactive and TRHR PAM inactive.
`CC(=O)Nc1ccc(Nc2nc(Cl)nc(Nc3ccc(NC(C)=O)cc3)n2)cc1` gave TRHR agonist inactive, D1 antagonist -36, D1 agonist inactive, D1 potentiator inactive and TRHR PAM inactive.
For Cc1ccc(NC(=O)c2sc3nc(C)cc(C)c3c2N)cc1 the results were TRHR agonist inactive, D1 antagonist inactive, D1 agonist inactive, D1 potentiator inactive and TRHR PAM inactive.
Screening CCCN1C(=O)C2(c3ccccc31)c1c(oc3ccc(C)cc3c1=O)C(=O)N2CCOC (configuration not stated) returned TRHR agonist inactive, D1 antagonist inactive, D1 agonist inactive, D1 potentiator inactive and TRHR PAM inactive.
For Cc1cccc(NC(=O)CCC(=O)N/N=C/c2ccco2)c1C the results were TRHR agonist inactive, D1 antagonist inactive, D1 agonist inactive, D1 potentiator inactive and TRHR PAM 33.5.
Cc1ccc(NC(=O)c2c(NC(=O)c3ccccc3Cl)sc3c2CCC3)cc1 was read as TRHR agonist inactive, D1 antagonist inactive, D1 agonist inactive, D1 potentiator inactive and TRHR PAM inactive.
CCCOC(=O)C(=O)NNc1ccccc1 was read as TRHR agonist inactive, D1 antagonist inactive, D1 agonist inactive, D1 potentiator inactive and TRHR PAM 32.1.
